{"source": "PubChem BioAssay AID1508625", "about": "(Wald Lab, School of Medicine, Case Western Reserve …, 2021)", "data": [{"experiment": "enhancers of NK cell killing of ovarian tumor cells, primary screen, imaging, OVCAR3, primary NK cells, calcein-AM imaging (AID 1508625);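 also: compound given to NK cells 16 h before adding targets at 1.5 to 1 ratio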", "conditions": "OVCAR3 lysis by primary NK cells, at 5 µM; z-score: measured here: robust Z-score, single-point normalisation", "units": {"corrected activity, negative = more killing": "%"}, "values": [{"smiles": "O=C1NN(c2cccc(Cl)c2)C(=O)C1=Cc1cc(Cl)ccc1O", "corrected activity, negative = more killing": -4.57, "z-score": -1.45}, {"smiles": "O=C(O)C1C2C=CC(O2)C1C(=O)N1CCC(Cc2ccccc2)CC1", "note": "(centres undefined)", "z-score": -1.34, "corrected activity, negative = more killing": -3.25}, {"smiles": "Cc1c(N=Cc2c[nH]c3ccccc23)cccc1[N+](=O)[O-]", "z-score": -0.872, "corrected activity, negative = more killing": -2.05}, {"smiles": "COC(=O)c1cc2nc(-c3ccccc3)cc(C)n2n1", "corrected activity, negative = more killing": -2.69, "z-score": -1.39}, {"smiles": "COCCCNCCOc1c(Cl)cc(C)cc1Br", "corrected activity, negative = more killing": -4.25, "z-score": -1.58}, {"smiles": "Cc1nn(C(=O)c2cccnc2)c(C)c1Sc1ccc(Cl)cc1", "corrected activity, negative = more killing": -1.68, "z-score": -0.87}, {"smiles": "CN1C(=O)c2ccccc2Sc2ccc(C(=O)O)cc21", "corrected activity, negative = more killing": -8.06, "z-score": -2.17}, {"smiles": "Cc1cc(C)n(C(=O)c2ccc(S(=O)(=O)N3CCCCCC3)cc2)n1", "z-score": -1.46, "corrected activity, negative = more killing": -2.63}, {"smiles": "CC(C)NC(=O)CC(=O)NN=C1CCCC1", "z-score": -2.58, "corrected activity, negative = more killing": -6.06}, {"smiles": "Cn1c(=O)c2c(nc(Oc3ccc(Cl)cc3)n2Cc2ccccc2Br)n(C)c1=O", "corrected activity, negative = more killing": -3.02, "z-score": -0.9}, {"smiles": "CCOC(=O)c1ccc2c(c1)[C@@H]1C=CC[C@@H]1[C@H](c1ccccc1Br)N2", "corrected activity, negative = more killing": 3.06, "z-score": 0.914}, {"smiles": "O=c1c(=Nc2ccccc2O)c(=O)c2ccccc12", "corrected activity, negative = more killing": -2.51, "z-score": -0.945}, {"smiles": "CCOC(=O)c1ccc(NC(=O)C2CCN(C(=O)c3cccs3)CC2)cc1", "corrected activity, negative = more killing": -6.67, "z-score": -2.48}, {"smiles": "COc1cc(OC)c(C=C2C(=O)NC(=S)N(c3ccc(Cl)cc3)C2=O)cc1Br", "z-score": -1.07, "corrected activity, negative = more killing": -2.07}, {"smiles": "CC1(C)CC(c2csc(N)n2)CCO1", "note": "(centres undefined)", "corrected activity, negative = more killing": -2.99, "z-score": -1.14}, {"smiles": "O=C(Nc1ccccc1[N+](=O)[O-])C12CC3CC(CC(C3)C1)C2", "corrected activity, negative = more killing": -1.55, "z-score": -0.55}, {"smiles": "COC(=O)c1cc(Cl)c(NC(=O)c2cc3ccccc3oc2=O)cc1OC", "z-score": -0.79, "corrected activity, negative = more killing": -1.77}]}]}
